This note sets out measurements from PubChem BioAssay (NCI).

“And” between values parts separate entries of the source, which are not always exact repeats. Equal values may be shown once. The panel holds about 83,000 compounds, 20% with a hit somewhere; the sample as a whole holds those more often.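 Activity criterion: percent growth below 10, measured after cells in 96-well plates were exposed to a single compound concentration for 48 hours.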 The source made the active and inactive calls.

The assay has as its system ACHN renal. The experiment in a line: NCI-60 one-dose screen, 48 h (100 = growth as untreated, 0 = no growth, -100 = all killed). Particulars: 10 µM unless noted.
`NNc1nnc2nc(Nc3ccccc3)nc(Nc3ccc(S(N)(=O)=O)cc3)n12`: the growth is 106% (inactive).

As for `Brc1ccc2[nH]cc(-c3nn4cc(-c5nccs5)nc4s3)c2c1`, the growth is 3.16% (active).

Turning to `Nn1c(=O)n(-c2cccc(C(F)(F)F)c2)c(=O)c2cc(-c3ccc(F)cc3F)ccc21`, the growth is 0.86% (active).

Regarding `CN(C)CCNc1ccc2ncc(C#Cc3cncc(C(=O)Nc4ccc(CN5CCN(C)CC5)c(C(F)(F)F)c4)c3)n2n1`, the growth is 10.7% (inactive).

As for `O=S(=O)(Oc1ccc(-c2cn3ccoc3n2)cc1)C1CCCCC1`, the growth was 105% (inactive).

`O=C(N/N=C\c1ccc([N+](=O)[O-])cc1)c1ccc2nc(-c3ccc(Br)cc3)[nH]c2c1`: the growth is 34.1% (inactive).

`Cc1ccsc1[C@H]1c2[nH]c3ccccc3c2C[C@H]2C(=O)N(CCCCCCC(=O)NO)CC(=O)N12`: the growth is 93.5% (inactive).

Take `Cc1ccc(N2CCN(C3=C(Cl)C(=O)c4ncccc4C3=O)CC2)cc1`: the growth was 1.41% (active).

As for `N#Cc1cccc(-c2cc(-c3ccc4c(c3)OCCO4)[nH]n2)c1`, the growth was 44.2% (inactive).

On to `COc1cc2cc(Oc3ccc(NC(=O)c4cc(C(F)(F)F)cc(C(F)(F)F)c4)cc3)c(C)nc2cc1OCCN1CCOCC1`, for which the growth is 77.3% (inactive).

Consider `N#C/C(=N\Nc1ccc(F)cc1)C(=O)Nc1cc(-c2ccccc2)nn1-c1ccccc1`, for which the growth was 1.44% (active).

On to `CN(C)CCCOc1ccc(C(=C(c2ccccc2)C2CCCC2)c2ccc(OCCCN(C)C)cc2)cc1`, for which the growth is -94.5% (active).

On to `NC(=O)c1ncn2c(=O)n(CCF)nnc12`, for which the growth is 62.2% (inactive).

As for `CN1CCN(c2ccc(Nc3nc(NCCNS(=O)(=O)c4ccc(Cl)cc4)c4sccc4n3)cc2)CC1`, the growth is 98.2% (inactive).

As for `COc1cc(-c2nc(-c3ccccc3)[nH]c2-c2ccnc(NCCCNS(=O)(=O)c3ccc(C(F)(F)F)cc3)n2)ccc1Cl`, the growth is 33.3% (inactive) and 32.6% (inactive).

For `CC1(C)CC[C@]23CC[C@]4(C)[C@H](CC[C@@H]5[C@@]6(C)CC[C@H](N)C(C)(C)[C@@H]6CC[C@]54C)[C@H]2[C@H]1OC3`, the growth was 36.5% (inactive).

For `Clc1ccc2[nH]cc(-c3nn4cc(-c5cccnc5)nc4s3)c2c1`, the growth was 87.8% (inactive).

Take `NS(=O)(=O)c1ccc(Nc2nc(N/N=C/c3ccc4c(c3)OCO4)nc(Nc3ccccc3)n2)cc1`: the growth is 57.8% (inactive).

In the case of `Brc1cc(-c2cc(-c3ccc4c(c3)OCCO4)[nH]n2)cs1`, the growth was 56% (inactive).

Consider `CC1=C(C)C(=O)C(Nc2ccc(C)c(C)c2)=C(Br)C1=O`, for which the growth is 102% (inactive).

In the case of `COC(=O)N1CCN(CCNCc2ccc(NC(=O)c3ccc(C)c(C#Cc4cnc5cccnn45)c3)cc2C(F)(F)F)CC1`, the growth is 29.6% (inactive).

Regarding `O=C(CCCCCCN1CC(=O)N2[C@@H](c3cccs3)c3[nH]c4ccccc4c3C[C@H]2C1=O)NO`, the growth is 96.7% (inactive).

For `C=C(C)[C@@H]1CC[C@]2(C(=O)N3CCN(C)CC3)CC[C@]3(C)[C@H](CC[C@@H]4[C@@]5(C)CC[C@H](OP(=O)(OCC)OCC)C(C)(C)[C@@H]5CC[C@]43C)[C@@H]12`, the growth is 83.6% (inactive).

For the compound `CC(=O)N(O)CCCCCNC(=O)CCC(=O)N(O)CCCCCNC(=O)CCC(=O)N(O)CCCCCN(CCCCCCCCCC[P+](c1ccccc1)(c1ccccc1)c1ccccc1)CCCCCCCCCC[P+](c1ccccc1)(c1ccccc1)c1ccccc1`, the growth is 29.7% (inactive).

As to `Cc1[nH]c(C(=O)Nc2ccccc2OCc2cccc(C(=O)NCCN)c2)cc1Cl`, the growth is 95.1% (inactive).

In the case of `CCOC(=O)Nc1ccc2c(ccn2C(=O)c2cccc(F)c2)c1`, the growth is 53.4% (inactive).

`O=C(Nc1ccc(N=Cc2c(O)[nH]c3ccccc23)cc1)Nc1ccc(S(=O)(=O)Nc2ncccn2)cc1`: the growth is 104% (inactive).

In the case of `Fc1cccc(Cl)c1/C=N/Nc1nc(N/N=C/c2c(F)cccc2Cl)nc(N2CCCCC2)n1`, the growth is 4.21% (active).

For the compound `CCc1nnc(NC(=O)c2cc(-c3ccc(Cl)cc3Cl)oc2C)s1`, the growth is 50.9% (inactive).

With `C/C(=N\NC(=O)Nc1ccccc1)c1nnn(-c2ccc([N+](=O)[O-])cc2)c1C`, the growth is 104% (inactive).

Turning to `C#C[C@]1(O)CC[C@H]2[C@@H]3CC=C4c5sc(Nc6cc(Cl)ccc6OC)nc5CC[C@]4(C)[C@H]3CC[C@@]21C`, the growth was 32.1% (inactive).

With `O=C(O)CC1CCN(c2ccc3nnc(Cl)n3n2)CC1`, the growth is 98.6% (inactive).

Take `Cc1cc2nc(C(Cl)Cl)nc(-c3ccc(S(=O)(=O)N(C)C)cc3)n2n1`: the growth is 25.2% (inactive).
